In PubChem BioAssay (NCI) one finds growth data, which are given here for 40 compounds.

About 83,000 compounds went through this panel and 20% of them were active in at least one assay; those are over-represented in the sample as a whole.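 Method: cells in 96-well plates; compound added at one concentration; 48 h incubation; percent growth measured; values under 10 scored active.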 Values without a mark were called inactive. Calls of active or inactive are those of the source.

The subject of the assay is HL-60(TB) leukemia. Put plainly: NCI-60 one-dose screen, 48 h (100 = growth as untreated, 0 = no growth, -100 = all killed). The settings on record: 10 µM unless noted.
Consider `COc1ccc(/C=C/c2nc(Nc3ccc(S(=O)(=O)NC(C)=O)cc3)c3ccccc3n2)cc1`, for which the growth was 85.7%.

`Cc1ccc(S(=O)(=O)O)c(C)c1`: the growth is 100%.

Consider `COc1ccc(/C=C(/C2=NCCN2)n2ccc3ccccc32)cc1`, for which the growth was 92%.

For `O=C(c1ccc(O)cc1)c1ccc(O)cc1`, the growth was 117%.

Turning to `O=C1NC(=O)c2cc([N+](=O)[O-])cc3cccc1c23`, the growth was 135%.

`COc1ccc(/C=C\c2cc(OC)c(OC)c(OC)c2)cc1OCC(=O)Nc1ccc2nc(C)sc2c1`: the growth is -5.19% (active).

In the case of `FCOC(C(F)(F)F)C(F)(F)F`, the growth is 96.1%.

As to `COc1ccc(/C=C2\CCCC3=C2NC(N)=NC3c2ccc(OC)cc2)cc1` (stereo not given), the growth is 67.8%.

Turning to `COC(=O)c1nc(-c2ccccc2)oc1S(=O)(=O)NCC(c1ccc(Cl)cc1)N1CCCCC1` (stereo not given), the growth is 17.5%.

As to `COc1cc2nc3cc([N+](=O)[O-])ccc3c(NCCNCC(C)(C)O)c2cc1OC`, the growth was -12.8% (active).

For `CCN(CC)CCNc1ccc(C)c2sc3cc(Cl)ccc3c(=O)c12`, the growth is 17%.

Turning to `Cc1ncc(C(=O)Nc2ccc(CN3CCN(C)CC3)c(C(F)(F)F)c2)cc1C#Cc1cnc(N)c2ccncc12`, the growth is -52.8% (active).

With `C=CC(=O)NCCOc1cccc(Nc2cc(NCCCNC(=O)C3CCC3)c(Br)cn2)c1`, the growth was -55% (active).

For the compound `CC1=CC(=Nc2ccc(N(C)C)cc2)C=C(C)C1=O`, the growth was 42.8%.

On to `CN(C)c1ccc(/C=N\Nc2cc(=O)[nH]c3ccc(Cl)cc23)cc1`, for which the growth is 98.2%.

For `Nc1c(C(=O)Nc2ccccc2)sc2nc3c(cc12)CN(CCc1ccccc1)CC3`, the growth was 102%.

Consider `CC[C@H](Nc1cc(C)nc(N)n1)c1nc2cccc(NCc3ccc(C(=O)NO)cc3)c2c(=O)n1-c1ccccc1`, for which the growth is 2.35% (active).

Consider `Cc1cc2cn3c4cccnc4[nH]c(=O)c3c2cc1C`, for which the growth is -32.6% (active).

Consider `COc1ccc(/C=C2\CCC3C(CCCC34OCCO4)C2=O)cc1` (stereo not given), for which the growth was 78.3%.

Take `Cc1cc(NC(=O)Nc2cccc3ccccc23)no1`: the growth is 99.5%.

`C/C(=N/NC(=O)c1sc(=S)n(C)c1N)c1cc2cc(Cl)ccc2o1`: the growth is 113%.

As to `CCCCCCCCCCCCCCCC(=O)OC[C@@]1(O)C[C@@]23CC[C@@H]4C(C)(C)[C@H](O)CC[C@@]4(C)[C@@H]2CC[C@H]1C3`, the growth is 101%.

`COc1ccc2c(c1)/C(=C/c1c(-c3cc(OC)c(OC)c(OC)c3Br)nc3sccn13)C(=O)N2`: the growth is 77.1%.

In the case of `CNc1ccc(Nc2ccc(S(=O)(=O)O)cc2)c2c1C(=O)c1ccccc1C2=O`, the growth is 120%.

As for `c1ccc(Cn2cc(-c3nc4ccccc4s3)c3cccnc32)cc1`, the growth is 115%.

Turning to `O=C(Cc1ccccc1)C(F)(F)F`, the growth is 95%.

In the case of `C1CCC(N2CN3c4nonc4N4CN(C5CCCCC5)CN5c6nonc6N(C2)C3C45)CC1` (stereo not given), the growth was 100%.

With `CC1(C)NC(=O)c2[nH]c3c(Cl)c(Cl)ccc3c2C1C#N` (stereo not given), the growth was 65.4%.

As for `O=C(Nc1nc2cccc(-c3ccc(CN4CCS(=O)(=O)CC4)cc3)n2n1)C1CC1`, the growth was 66.4%.

On to `CN(C)c1ccc(-c2ccc(-c3ccc(C(=N)N)c(F)c3)s2)cc1`, for which the growth was -46.1% (active).

On to `CCCc1n(Cc2ccc3ccccc3n2)cc[n+]1Cc1ccc2ccccc2n1`, for which the growth was -31.2% (active).

As for `Cc1cc(NCC(=O)Nc2ccc(-c3nc4ccccc4s3)cc2)no1`, the growth is 96.5%.

Consider `COc1ccc(C/C(C)=C(\c2ccc(Cl)cc2)c2ccc(OCCCN(C)C)cc2)cc1`, for which the growth was 69.9%.

With `COc1cc(-c2nc3ccccc3[nH]2)ccc1OCC(=O)N=Nc1c(O)[nH]c2ccccc12`, the growth was 79.8%.

Consider `COc1ccc(-c2cc(-c3ccc(Nc4nc(Nc5ccccc5)nc(Nc5ccc(Cl)cc5)n4)cc3)nc(N)n2)cc1`, for which the growth was 101%.

As to `ClC1=C(Cl)C(=C2C(Cl)=C(Cl)C(Cl)=C2Cl)C(Cl)=C1Cl`, the growth was 77.7%.

With `O=C(Nc1ccc([N+](=O)[O-])cc1)C(=O)Nc1ccc([N+](=O)[O-])cc1`, the growth is 118%.

Take `C=CCOC(=O)C(=O)OCC=C`: the growth is 68.7%.

In the case of `O=C(NCCc1ccccn1)OCc1nc2nc(Cl)nc(N3CCOCC3)c2[nH]1`, the growth is -47.6% (active).

`O=C(/C=C/c1ccccc1)N(C1CCCCC1)C1CCCCC1`: the growth is 74%.
